Active and inactive are the calls of the source. Calls come from the whole dose curve.
Settings: Ebola virus entry cell assay, ratio channel
In the case of `Clc1ccc(C(c2ccccc2Cl)C(Cl)Cl)cc1` (configuration not stated), the outcome is reported as “inactive”. For `O=c1[nH]cc(F)c(=O)[nH]1`, the outcome was “inactive”. With `CN(C)CCOC(C)(c1ccccc1)c1ccccn1` (configuration not stated) the outcome was “inactive”. In the case of `COc1cc(NC(C)CCCN)c2ncccc2c1` (configuration not stated), the outcome is reported as “inactive”. With `CN(CCOc1ccc(CC2SC(=O)NC2=O)cc1)c1ccccn1` (configuration not stated) the outcome was “inactive”. In the case of `CC(C(=O)O)c1cccc(C(=O)c2ccccc2)c1` (configuration not stated), the outcome is reported as “inactive”. For `COc1nc(N)nc2c1ncn2[C@@H]1O[C@H](CO)[C@@H](O)[C@@H]1O`, the outcome was “inactive”. In the case of `N=C(N)c1ccc(OCCCCCOc2ccc(C(=N)N)cc2)cc1`, the outcome is reported as “inactive”. In the case of `COC(=O)CCc1ccc(OCC(O)CNC(C)C)cc1` (configuration not stated), the outcome is reported as “inactive”. With `C[C@@H](O[C@H]1OCCN(Cc2n[nH]c(=O)[nH]2)[C@H]1c1ccc(F)cc1)c1cc(C(F)(F)F)cc(C(F)(F)F)c1` the outcome was “inactive”. For `O=C1N=C(O)CN1/N=C/c1ccc(-c2ccc([N+](=O)[O-])cc2)o1`, the outcome was “inactive”. With `CCOC(=O)C1=C(C)NC(C)=C(C(=O)OC)C1c1cccc(Cl)c1Cl` (configuration not stated) the outcome was “inactive”. For `NS(=O)(=O)Cc1noc2ccccc12`, the outcome was “inactive”. In the case of `C=C(c1ccc(C(=O)O)cc1)c1cc2c(cc1C)C(C)(C)CCC2(C)C`, the outcome is reported as “inactive”. In the case of `Cc1ccccc1C(OCCN(C)C)c1ccccc1` (configuration not stated), the AC50 is reported as 8.91 µM (active). For `C[C@@H](NCCCc1cccc(C(F)(F)F)c1)c1cccc2ccccc12`, the AC50 was 12.6 µM (active). In the case of `CN(C)C(=O)C(CCN1CCC(O)(c2ccc(Cl)cc2)CC1)(c1ccccc1)c1ccccc1`, the AC50 is reported as 11.2 µM (active). In the case of `CC(=O)O[C@]1(C(C)=O)CC[C@H]2[C@@H]3C=C(C)C4=CC(=O)CC[C@]4(C)[C@H]3CC[C@@]21C`, the outcome is reported as “inactive”. For `C[n+]1ccccc1/C=N/O`, the outcome was “inactive”. In the case of `COc1cc(NCc2ccc3nc(N)nc(N)c3c2C)cc(OC)c1OC`, the outcome is reported as “inactive”. With `OCCN1CCN(CCCN2c3ccccc3Sc3ccc(Cl)cc32)CC1` the AC50 was 5.62 µM (active). In the case of `CC(=O)N(O)CCCCCNC(=O)CCC(=O)N(O)CCCCCNC(=O)CCC(=O)N(O)CCCCCN`, the outcome is reported as “inactive”.
